APEX1 inh: inhibitors of human APE1 endonuclease; P27695; recombinant APE1, TAMRA/BHQ-2 abasic DNA cleavage fluorescence; Potency, µM (doses to about 65.8 µM), inactives show at the top dose activity change, negative = inhibition, most hits filed as inhibitors; 350,000 tested, 0.35% active; AID 2517;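 further: plate controls were vehicle for no effect and reference inhibitor for full effect; nearly all actives have a fitted effect of over 55% in size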
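APE1 at 0.75 nM final was preincubated with compound 15 min at room temperature, then 50 nM double-stranded THF abasic-site substrate (5'-TAMRA/3'-BHQ-2) was added. Fluorescence (ex 525/em 598 nm) was read kinetically; third-minus-first read gave activity.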
ERG Ets-DNA blk: blocks human ERG Ets domain binding to DNA. AID 624246. fluorescence polarization, His-ERG Ets domain / labelled DNA. P11308. Potency, µM (series often up to 76.9 µM), inactives show at the highest dose FP activity, negative = inhibition, usual class: inhibitors. 370,000 tested, 0.028% active; active means well fitted inhibition curve with a large enough effect in the polarisation, with a control signal flat; inconclusive means small, poorly fitted or top-dose-only effect, or effect the other way, or a change in a side signal; inactive means no such curve, though single readings can be large or run the other way; the % refers to the polarisation;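 further: polarization taken with two DNA probes labelled with fluorescein and Texas red; % of control where 0% means no effect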
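His-tagged ERG Ets domain (1 uM in the protein solution; 300mM KCl, 50mM Tris-HCl, 1mM EDTA, 1mM DTT, pH 7.5) received compound, then a probe mix of 5 nM fluorescein-DNA and 100nM Texas-615-DNA. Fluorescence polarization was read for both dyes.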
WRN inhibitor: inhibitors of human WRN helicase; WRN helicase unwinding, fluorescent forked duplex, kinetic; Potency, µM (titrated, usually from 114 µM), for the others: at the highest dose activity change, negative = inhibition, most hits filed as inhibitors; 360,000 tested, 0.46% active; AID 651768; further: on the % scale 0 is the no-effect control and ±100 the full control effect; nearly all actives have a fitted effect of over 55% in size
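Primary qHTS, 1536-well format. 20 nM WRN + compound, 15 min RT; start with 100 nM forked fluorophore/quencher duplex, 2 mM ATP (final); kinetic read ex 525/em 598 nm.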
RECQ1 helicase: inhibitors of human RECQ1 DNA helicase | P46063 | RECQ1 DNA unwinding, red fluorescence kinetic read | Potency, µM (top dose mostly 57.3 µM), inactives show top-dose activity, negative = inhibition, actives largely listed as inhibitors | 240,000 tested, 0.54% active;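 further: plate controls were vehicle for no effect and no enzyme for full effect; nearly all actives have a fitted effect of over 30% in size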
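RECQ1T1 50 nM; forked duplex (20 bp + 30-nt ss tails) 200 nM, ATP 2 mM final; pH 8.0, 2 mM MgCl2, 2.5 ug/ml poly(dI-dC); 15 min compound preincubation; discontinuous kinetic read over 2 h at RT.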
GCN5L2 inh: inhibitors of human GCN5L2 histone acetyltransferase; Q92830; GCN5L2 HAT assay, ThioGlo1 CoA-SH fluorescence; Potency, µM (doses to about 58.9 µM), for inactives: at the highest dose activity change, negative = inhibition, most hits filed as inhibitors; 390,000 tested, 0.21% active; further: on the % scale 0 is the no-effect control and ±100 the full control effect
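Titration-based screen in which CoA formation is detected via maleimide probe ThioGlo1 (50uM) turning fluorescent on thiol reaction; substrates H3(1-25) 75uM and acetyl-CoA 70uM, GCN5L2 20nM, 20 min incubation at room temperature.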
BLM helicase inh: Bloom syndrome helicase (human) inhibition; P54132; recombinant BLM DNA unwinding, fluorescence dequenching; Potency, µM (highest dose often 56.1 µM), for inactives: top-dose activity change, negative = inhibition, hits mostly inhibitors; 350,000 tested, 0.2% active; AID 2528;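 further: plate controls were vehicle for no effect and no enzyme for full effect; nearly all actives have a fitted effect of over 35% in size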
Numbers without * were called inactive; [ ] = remark or other dose. Sampled rows, rich in hits. Any-hit rate of the full collection: about 0.88%. Unless noted, the call rests on the fitted dose curve; in most records, active means well fitted curve in the direction sought with a large enough effect; inconclusive means small, poorly fitted or top-dose-only effect, or another doubt; inactive means no such curve, though single readings can be large; an effect the other way counts as inactive or inconclusive. Potency means the concentration at half of the fitted maximal effect.

What do the screens show for `COC(=O)C1=COC(OC2OC(CO)C(O)C(O)C2O)C2C1C=CC2(O)CO` (centres undefined)?
APEX1 inh: 7.94µM*; ERG Ets-DNA blk: -6.1%; WRN inhibitor: -23.4%; RECQ1 helicase: -15.5%; GCN5L2 inh: -10.8%; BLM helicase inh: -6.0%

How did O=C(NCCc1ccc(Cl)cc1)C1CCCO1 (centres undefined) do in these assays?
APEX1 inh: 24.2%; ERG Ets-DNA blk: 1.9%; WRN inhibitor: 8.9%; GCN5L2 inh: 3.0%; BLM helicase inh: -2.4%

How did O=c1[nH][nH]c(=S)n1C1CCCCC1 do in these assays?
APEX1 inh: -12.9%; ERG Ets-DNA blk: 9.0%; WRN inhibitor: 56.2µM*; RECQ1 helicase: 9.6%; GCN5L2 inh: 15.8µM*; BLM helicase inh: 1.9%

What do the screens show for `Cc1ccccc1-c1nc(N2CCOCC2)c2ccccc2n1`?
APEX1 inh: 8.91µM*; RECQ1 helicase: -10.8%; GCN5L2 inh: inconclusive; BLM helicase inh: -13.4%

Results for O=C(N/C=C/c1ccco1)OCc1ccccc1 ?
APEX1 inh: inconclusive; ERG Ets-DNA blk: -8.0%; WRN inhibitor: -4.3%[11.6 µM]; RECQ1 helicase: -11.7%; GCN5L2 inh: 1.9%; BLM helicase inh: -14.0%

How did C#Cc1ccc([C@H]2C=C(C(=O)O)O[C@@H](OCc3ccc(CO)cc3)C2)cc1 do in these assays?
APEX1 inh: 31.6µM*; ERG Ets-DNA blk: 1.1%; WRN inhibitor: -22.8%[57.1 µM]; RECQ1 helicase: -13.2%; GCN5L2 inh: 0.4%; BLM helicase inh: -6.4%

Results for CC(=O)OCC(CO)OC(C)=O (centres undefined) (tested in a mixture with another compound) ?
APEX1 inh: -4.3%; RECQ1 helicase: -18.3%; GCN5L2 inh: -6.2%; BLM helicase inh: 2.3%

What do the screens show for `CC(C)CSC1=NSC2=NC(=O)/C(=C\c3coc4ccccc4c3=O)C(=N)N12`?
APEX1 inh: 1.4%; ERG Ets-DNA blk: 57.6%; WRN inhibitor: inconclusive; RECQ1 helicase: inconclusive; GCN5L2 inh: inconclusive; BLM helicase inh: -23.9%

What do the screens show for `O=S(=O)(O)c1cc(O)c2c(O)c(N=Nc3cc(Cl)ccc3O)c(S(=O)(=O)O)cc2c1`?
APEX1 inh: 11.9µM*; ERG Ets-DNA blk: 21.3%; WRN inhibitor: 44.7µM*; GCN5L2 inh: -10.6%; BLM helicase inh: 70.2%

Results for C/C=C/OC(=O)NC(c1ccccc1)[C@]1(C(C)=O)CCCC1=O (some centres undefined) ?
APEX1 inh: inconclusive; RECQ1 helicase: 15.7%[11.5 µM]; BLM helicase inh: 5.4%[12.4 µM]

Results for COCCCNC(=O)c1cccn2c(=O)c3cc4ccccc4cc3nc12 ?
APEX1 inh: inconclusive; ERG Ets-DNA blk: -0.1%; WRN inhibitor: -11.8%; RECQ1 helicase: -1.0%; GCN5L2 inh: -10.1%; BLM helicase inh: 0.8%

How did O=C(N/N=C/c1ccc(OCCCF)cc1)c1cc(OCC(F)(F)F)ccc1OCC(F)(F)F do in these assays?
APEX1 inh: -2.0%; ERG Ets-DNA blk: 0.8%; WRN inhibitor: -3.0%; RECQ1 helicase: -20.0%; GCN5L2 inh: 0.891µM*; BLM helicase inh: -0.5%

How did CC(=O)Nc1ccc(N2C(=O)c3cccc4c(O)ccc(c34)C2=O)cc1 do in these assays?
APEX1 inh: inconclusive; ERG Ets-DNA blk: -13.5%; WRN inhibitor: 50.1µM*; GCN5L2 inh: -0.5%; BLM helicase inh: inconclusive

What do the screens show for `Cc1cccn2c(=O)c3cc(C(=O)NC4CCCC4)c(=N)n(Cc4ccc(F)cc4)c3nc12`?
APEX1 inh: 8.4%; ERG Ets-DNA blk: 2.1%; WRN inhibitor: 14.7%; GCN5L2 inh: -5.6%; BLM helicase inh: 2.9%

Results for CCOc1ccc(/C=C2/SC(=S)N(C(C(=O)O)c3ccccc3)C2=O)cc1OCC (centres undefined) ?
APEX1 inh: 3.0%; ERG Ets-DNA blk: 26.9%; WRN inhibitor: -15.8%; RECQ1 helicase: 22.4µM*; GCN5L2 inh: inconclusive; BLM helicase inh: -6.7%

How did CC(C)CCC[C@@H](C)[C@@H]1CC[C@H]2C3=CC=C4CC(O)CC[C@]4(C)[C@H]3CC[C@@]21C (some centres undefined) do in these assays?
APEX1 inh: -10.1%; RECQ1 helicase: -3.9%; GCN5L2 inh: -14.4%; BLM helicase inh: -16.0%

What do the screens show for `O=c1cc(O)n(C2CCCCCC2)c(=O)[nH]1`?
APEX1 inh: -3.2%; ERG Ets-DNA blk: 16.4%; WRN inhibitor: -0.3%; GCN5L2 inh: 9.4%; BLM helicase inh: -3.0%

What do the screens show for `Cc1cc(NS(=O)(=O)c2ccc(NC(=O)CSc3nc4sc(C)c(C)c4c(=O)[nH]3)cc2)no1`?
APEX1 inh: 9.9%; ERG Ets-DNA blk: -15.1%; WRN inhibitor: -7.7%; RECQ1 helicase: -9.5%; GCN5L2 inh: 14.1µM*; BLM helicase inh: -8.8%

What do the screens show for `O=C(O)C(c1ccccc1)N1C(=O)/C(=C\c2ccc(O)c(O)c2)SC1=S` (centres undefined)?
APEX1 inh: -37.6%; ERG Ets-DNA blk: 148.2%; WRN inhibitor: 31.6µM*; GCN5L2 inh: -7.6%; BLM helicase inh: 7.3%

How did O=C(/C=C/c1ccco1)NC(=S)Nc1cccc(-c2nc3ccccc3o2)c1 do in these assays?
APEX1 inh: 22.3%; ERG Ets-DNA blk: -3.6%; WRN inhibitor: 50.1µM*; RECQ1 helicase: -10.0%; GCN5L2 inh: -16.4%; BLM helicase inh: inconclusive

What do the screens show for `COc1ccc(COC(=O)CCc2c[nH]c3ccccc23)cc1F`?
ERG Ets-DNA blk: -1.2%; WRN inhibitor: 5.7%

Results for COc1cc(/C=C2/SC(=NCc3ccccc3)N(Cc3ccccc3)C2=O)ccc1O ?
APEX1 inh: -11.8%; ERG Ets-DNA blk: 11.6%; WRN inhibitor: -15.6%; RECQ1 helicase: -4.5%; GCN5L2 inh: -7.0%; BLM helicase inh: -14.8%

What do the screens show for `Cc1sc2ccccc2[n+]1CC(=O)O`?
APEX1 inh: 14.6%; ERG Ets-DNA blk: -16.3%; WRN inhibitor: 50.1µM*; RECQ1 helicase: -1.3%; GCN5L2 inh: 4.6%; BLM helicase inh: 1.9%

Results for CCNc1ncc2nc(-c3cccc(C#N)c3)c(=O)n(C)c2n1 ?
APEX1 inh: 15.8%; RECQ1 helicase: inactive; GCN5L2 inh: 35.5µM*; BLM helicase inh: 0.0%

What do the screens show for `O=S(=O)(Nc1ccccc1)c1cccc2nsnc12`?
APEX1 inh: 7.52µM*; ERG Ets-DNA blk: -4.8%; WRN inhibitor: 1.5%[11.6 µM]; GCN5L2 inh: -12.9%; BLM helicase inh: -12.2%

What do the screens show for `O=C(O)c1ccccc1Nc1ccc(CCc2ccc(Cl)c(Cl)c2)cc1`?
APEX1 inh: -2.0%; RECQ1 helicase: inconclusive; GCN5L2 inh: 11.2µM*; BLM helicase inh: inconclusive

Results for CC(=O)c1cnc2c(C(=O)O)cnn2c1C ?
APEX1 inh: -6.7%; WRN inhibitor: 2.8%; RECQ1 helicase: -12.4%; GCN5L2 inh: 35.4%; BLM helicase inh: -12.9%

Compound activity deposited in PubChem BioAssay by National Center for Advancing Translational Sciences (NCATS).
